The values that follow come from PubChem BioAssay (EPA / NIEHS).

Inconclusive results are not listed. Calls of active or inactive are those of the source. The calls were made as follows: active = hit-call score of the fitted dose curve at least 0.9, where 1 is the maximum; inconclusive = response in the unintended direction; inactive = score below 0.9.

Chain of rat CYP2C12, Cyp2c12 (gene 25011) (P11510 whole entry, looked up): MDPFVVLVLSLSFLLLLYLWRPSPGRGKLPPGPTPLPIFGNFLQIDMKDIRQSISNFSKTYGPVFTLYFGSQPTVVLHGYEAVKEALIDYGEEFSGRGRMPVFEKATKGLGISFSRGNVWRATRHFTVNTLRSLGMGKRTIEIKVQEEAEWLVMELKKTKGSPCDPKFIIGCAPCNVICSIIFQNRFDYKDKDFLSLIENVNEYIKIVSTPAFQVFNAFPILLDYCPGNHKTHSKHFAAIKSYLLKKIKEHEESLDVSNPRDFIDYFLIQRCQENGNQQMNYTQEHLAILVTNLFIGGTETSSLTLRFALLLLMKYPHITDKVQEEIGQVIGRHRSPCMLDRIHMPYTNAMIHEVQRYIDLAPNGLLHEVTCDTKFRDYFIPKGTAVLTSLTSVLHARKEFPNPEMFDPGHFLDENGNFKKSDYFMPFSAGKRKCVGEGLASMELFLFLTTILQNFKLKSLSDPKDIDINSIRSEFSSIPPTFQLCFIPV

In this assay the target is rat CYP2C12, Cyp2c12 (gene 25011) (UniProt P11510). In words: NVS_ADME_rCYP2C12: NovaScreen (NVS) CYP450-related Enzyme Activity (ADME) Assay for rat CYP2C12 (AID 2283119). The protocol:
NVS_ADME_rCYP2C12 is a biochemical, single-readout assay that uses extracted gene-proteins in a cell-free assay. Measurements were taken 0.5 hour after chemical dosing in a 96-well plate.NVS_ADME_rCYP2C12 is one of one assay component(s) measured or calculated from the NVS_ADME_rCYP2C12 assay. It is designed to make measurements of enzyme activity, a form of enzyme reporter, as detected with fluorescence intensity signals by Fluorescence technology.Data from the assay component NVS_ADME_rCYP2C12 was analyzed into 1 assay endpoint. This assay endpoint, NVS_ADME_rCYP2C12, was analyzed in the positive analysis fitting direction relative to Acetonitrile as the negative control and baseline of activity. Using a type of enzyme reporter, loss-of-signal activity can be used to understand changes in the enzymatic activity as they relate to the gene Cyp2c12. Furthermore, this assay endpoint can be referred to as a primary readout, because this assay has produced multiple assay endpoints where this one serves a enzymatic activity function. To generalize the intended target to other relatable targets, this assay endpoint is annotated to the cyp intended target family, where the subfamily is xenobiotic metabolism.
Binding assays used specific radioligands (tritiated, iodinated) with non-radioactive competitive displacement ligands in agonist or antagonist protocols (as indicated) and various reference compounds and inhibitors to titrate specific binding to receptors and transporters. Most enzyme assays (CYPs, kinases, phosphatases, proteases, HDACs) used recombinant protein and specific substrates (fluorescence mostly, some colorimetric and radioactive) and inhibitors, followed by a biochemical separation of substrate and product. All assays for the biochemical HTS were initially run in duplicate at a single concentration (10 uM for CYP450 assays and 25 uM for all others). […] Each assay was run with positive and negative controls, and concurrent controls on every plate. The follow-up (secondary) screen tested active chemical-pairs in concentration series, as well as a few additional assays not tested in the primary screen, some selected negative inactives, and several cases re-run in the concentration series for confirmatory purposes.
Turning to `CNC(=O)Oc1ccccc1OC(C)C`, the outcome was inactive.
Regarding `CCOC1Oc2ccc(OS(C)(=O)=O)cc2C1(C)C` (stereo not given), the AC50 was 2.33 µM (active).
On to `O=C1c2ccccc2C(=O)N1SC(Cl)(Cl)Cl`, for which the outcome was inactive.
In the case of `CCCN(CCOc1c(Cl)cc(Cl)cc1Cl)C(=O)n1ccnc1`, the AC50 was 4.58 µM (active).
Regarding `CC(C)(C)C(O)/C(=C\c1ccc(Cl)cc1Cl)n1cncn1` (stereo not given), the AC50 was 1.25 µM (active).
With `O=C(NC(=O)c1c(F)cccc1F)Nc1ccc(OC(F)(F)C(F)OC(F)(F)F)c(Cl)c1` (stereo not given), the compound was called inactive.
For `COP(=S)(OC)Oc1ccc([N+](=O)[O-])cc1`, the AC50 is 6.47 µM (active).
Turning to `N#Cc1c(Cl)c(Cl)c(Cl)c(C#N)c1Cl`, the outcome was inactive.
On the same count and under the same terms, then `[2H]C1([2H])[n+]2ccccc2-c2cccc[n+]2C1([2H])[2H]`, with “inactive”; and `O=C(Nc1ccccc1)Nc1cnns1`, with “inactive”.
